# Data taken from the supplement of paper PMC6555819.
# Test system: RARb:RXRa (NR concentration 270 nM, RXRa partner concentration 90 nM)
# Test: PBM binding z-score (relative to random genomic background probes); higher = stronger binding; sequences stand for … in GC…GCGATTGACAGCGTAGAATGAAGG
# In short: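 Custom Agilent 4×180K protein-binding microarrays carried double-stranded probes, each with a 34-nt variable region. These regions held direct-repeat seeds, single-nucleotide variants, half-site ablations and random human genomic background sequences. Ligand-free nuclear receptor dimers were incubated on the arrays for 1 h, antibodies against each partner (one per run) detected binding, and scanned fluorescence was regression-normalized. Binding z-scores take the random background probes as reference.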
row,Sequence,PBM binding z-score
1,ATCGAAAGGTAGACGAGGTGAGTATACACCGTTT,0.438
2,CAGCCTAGGTCAGGGCCGGTATAGGAGGAACGTT,3.33
3,CAAACTAGGTCAAGAGGTCGAAGTCCGCTTCCCG,4.44
4,TAGCCTAGGTCATTGGGGCAGTATAGTACGCATC,3.83
5,CGAACTAGGTCATTGACAGGACAGTGAATAGTAA,3.79
6,AGATGTAGGTTACATCCGGGTCATTCAGGCTATG,2.24
7,CAAACTAGGTCAAAGAGGTCAAAGTCCGTGCGTA,4.77
8,CATACAGGGTCAGCTAGGCCAGGGTAGGGACGGC,4.02
9,GCTTACGGGTCGAAGGTTATAGCATGAATAGAAT,1.49
10,CCTATTGGGCCACGAAAGGTCATTGATTCAGTGA,4.13
11,CCCACTGGGCCAAAGGTCATTGATTCCAATGCTC,4.39
12,CCGACTGGGGCAAAAGTTACCATACTCAGTACGA,0.202
13,ACTAGCAGGCCAAGTTTGGGTCACTCTAACAAAG,1.91
14,CGAACTAAGTCAGAACAGGACAGTGAAGGATGAT,-0.103
15,ACAGACAGTTGATGAAGGTAACTCAGGCTATCAT,0.225
16,ATCTCTAGGTAACCAAGTTCAGTGGATGCCGAAC,1.18
17,CAAACTAGGTCACCGGAAGGTCAAGGTCCGCATG,5.37
18,CCTTACGGGTCACTGACAGTTTATAGCATTTGGA,3.9
19,AGGCAAAGTTCAGGACGAGGTAACGTAAAGCACG,4.26
20,CGTCCAAGGCCAGCAGGTCAGTGAAAGCGACGTG,2.36
21,ATCTCTAGGTAAGACTCAGTGCAGTGAAGAACGC,-0.152
22,CCGACTGGGGCATAAGGTTAACATAAGCCAGCCC,1.88
